Among the data in the supplement of paper PMC13380429 are morphology score and SARS-CoV-2 infection rate values, retold here.

The subject of experiment [1] is Vero E6 infected with SARS-CoV-2. Briefly: morphology score (similarity to uninfected cells); higher = more like uninfected cells. As to conditions: 24 h.
Experiment [2] shares this test system. Briefly: SARS-CoV-2 infection rate relative to infected DMSO; higher = more infection, active = 60 or less. As to conditions: 24 h.

In experiment [1], `Cn1cc(-c2ccc(F)c(C(F)(F)F)c2)nc1C1CCN(c2ncnc3[nH]ncc23)CC1` (10 µM) returned a morphology score of 0.119. In experiment [2], the SARS-CoV-2 infection rate was 110% (inactive).

In experiment [1], `Cc1noc(NS(=O)(=O)c2cccc3c(N(C)C)cccc23)c1C` (10 µM) gave a morphology score of 0.115. The SARS-CoV-2 infection rate in experiment [2] is 95.5% (inactive).

In experiment [1], `O=C1NCCN1CCN1CCC(c2cn(-c3ccc(F)cc3)c3ccc(Cl)cc23)CC1` [sertindole] (0.833333 µM) showed a morphology score of -0.0791. Moreover, the SARS-CoV-2 infection rate in experiment [2] is 106% (inactive).

As to `C=CC(=O)Nc1cc(Nc2nccc(-c3c[nH]c4ccccc34)n2)c(OC)cc1N(C)CCN(C)C` (0.833333 µM), the morphology score in experiment [1] is -0.245. The SARS-CoV-2 infection rate in experiment [2] was 112% (inactive).

In experiment [1], `Cc1cc(C(=O)N2Cc3cnn(C)c3Nc3ccccc32)ccc1CNC(=O)N1CCC[C@H]1C(=S)N1CCCN(C)CC1` (10 µM) came in with a morphology score of 0.0545. Also, the SARS-CoV-2 infection rate in experiment [2] is 110% (inactive).

In experiment [1], `Oc1cccc2cccnc12` [oxyquinoline] (10 µM) registered a morphology score of 0.202. Further, the SARS-CoV-2 infection rate in experiment [2] was 93.5% (inactive).

For `C1N2CN3CN1CN(C2)C3` [methenamine] (10 µM), in experiment [1], the morphology score is 0.11. Also, the SARS-CoV-2 infection rate in experiment [2] is 100% (inactive).

In turn, `N[C@@H](CSC(c1ccccc1)(c1ccccc1)c1ccccc1)C(=O)O` [S-trityl-L-cysteine] (0.833333 µM) yielded a morphology score in experiment [1] of 0.107. Also, the SARS-CoV-2 infection rate in experiment [2] was 110% (inactive).

In turn, `Nc1nc(F)nc2c1ncn2[C@@H]1O[C@H](CO)[C@@H](O)[C@@H]1O` [fludarabine] (10 µM) showed a morphology score in experiment [1] of -0.0436. Moreover, the SARS-CoV-2 infection rate in experiment [2] is 107% (inactive).

Turning to `CCN1CCCC1CNC(=O)c1cc(S(N)(=O)=O)ccc1OC` (centres undefined) [sulpiride] (10 µM), the morphology score in experiment [1] was -0.0261. In experiment [2], the SARS-CoV-2 infection rate was 105% (inactive).

`COC(=O)c1cc(OC)c2c(c1-c1c(CO)cc(OC)c3c1OCO3)OCO2` [bicyclol] (10 µM) had a morphology score in experiment [1] of 0.199. Further, the SARS-CoV-2 infection rate in experiment [2] is 88% (inactive).

For the compound `COc1ccc(N2CCOCC2)c2sc(NC(=O)N3CCC(C)(O)CC3)nc12` [tozadenant] (10 µM), in experiment [1], the morphology score is 0.275. Further, in experiment [2], the SARS-CoV-2 infection rate is 97% (inactive).

Compound `CCOC(=O)Nc1ccc2c(c1)N(C(=O)CCN(CC)CC)c1ccccc1S2` [ethacizin] (10 µM) came in with a morphology score in experiment [1] of 0.00909. For the same compound, the SARS-CoV-2 infection rate in experiment [2] was 112% (inactive).

In turn, `O=C(Cc1ccc(Cl)c(Cl)c1)N1CCCC[C@@H]1CN1CCCC1` (10 µM) yielded a morphology score in experiment [1] of 0.168. Also, in experiment [2], the SARS-CoV-2 infection rate is 91.5% (inactive).

`CSc1ccc(OCc2ncc([N+](=O)[O-])n2C)cc1` [fexinidazole] (10 µM) returned a morphology score in experiment [1] of -0.0351. In experiment [2], the SARS-CoV-2 infection rate is 114% (inactive).

`O=[N+]([O-])c1c(Nc2cc(F)cc(Cl)c2)ccc2nonc12` (10 µM): the morphology score in experiment [1] was 0.097. For the same compound, the SARS-CoV-2 infection rate in experiment [2] was 94.5% (inactive).

With `NC(CO)C(=O)NNCc1ccc(O)c(O)c1O` (centres undefined) [benserazide] (10 µM), the morphology score in experiment [1] is -0.102. Also, the SARS-CoV-2 infection rate in experiment [2] is 96.5% (inactive).

`COc1ccc(CCO[C@@H]2CCCC[C@H]2N2CC[C@@H](O)C2)cc1OC` [vernakalant] (10 µM): the morphology score in experiment [1] was 0.109. For the same compound, the SARS-CoV-2 infection rate in experiment [2] was 110% (inactive).

As for `N[C@H](C(=O)O)c1ccc(O)cc1` [oxfenicine] (10 µM), the morphology score in experiment [1] is 0.246. The SARS-CoV-2 infection rate in experiment [2] was 103% (inactive).

For `CC(=O)NC[C@H]1CN(c2ccc(N3CCOCC3)c(F)c2)C(=O)O1` [linezolid] (10 µM), the morphology score in experiment [1] was determined as 0.0235. Further, the SARS-CoV-2 infection rate in experiment [2] was 112% (inactive).

`C/C=C/c1cc(OC)c(OC)cc1OC` [alpha-asarone] (10 µM) yielded a morphology score in experiment [1] of 0.0292. The SARS-CoV-2 infection rate in experiment [2] was 98.5% (inactive).

As to `NC(=O)c1cc([N+](=O)[O-])cc([N+](=O)[O-])c1` [nitromide] (10 µM), the morphology score in experiment [1] amounted to 0.265. The SARS-CoV-2 infection rate in experiment [2] is 83.5% (inactive).

In experiment [1], `CCC[C@H](NC(=O)[C@@H]1[C@H]2CCC[C@H]2CN1C(=O)[C@@H](NC(=O)[C@@H](NC(=O)c1cnccn1)C1CCCCC1)C(C)(C)C)C(=O)C(=O)NC1CC1` [telaprevir] (10 µM) gave a morphology score of 0.229. In addition, the SARS-CoV-2 infection rate in experiment [2] was 106% (inactive).

`OC[C@@H](O)[C@H]1O[C@@H]2O[C@H](C(Cl)(Cl)Cl)O[C@@H]2[C@H]1O` [chloralose] (10 µM) came in with a morphology score in experiment [1] of 0.162. The SARS-CoV-2 infection rate in experiment [2] is 103% (inactive).

In experiment [1], `Cc1nccc2[nH]c(=O)ccc12` [medorinone] (10 µM) returned a morphology score of 0.145. Further, the SARS-CoV-2 infection rate in experiment [2] was 96.5% (inactive).

Turning to `CCn1c2ccccc2c2cc(CNCc3ccccc3OC)ccc21` (10 µM), the morphology score in experiment [1] stood at 0.26. In addition, in experiment [2], the SARS-CoV-2 infection rate was 87% (inactive).

As for `O=C(c1cn(Cc2cncn2Cc2ccc(Br)cc2)cc1-c1cccc2ccccc12)N1CCOCC1` (0.833333 µM), in experiment [1], the morphology score came out at 0.342. In experiment [2], the SARS-CoV-2 infection rate is 94.5% (inactive).

Consider `CN1CCN(c2cc3c(cc2F)c(=O)c(C(=O)O)cn3-c2ccc(F)cc2)CC1` [difloxacin] (10 µM), for which the morphology score in experiment [1] is -0.0785. Further, the SARS-CoV-2 infection rate in experiment [2] is 99.5% (inactive).

Take `CCc1ccc(CCOc2ccc(CC3SC(=O)NC3=O)cc2)nc1` (centres undefined) [pioglitazone] (10 µM): the morphology score in experiment [1] came out at 0.077. In addition, the SARS-CoV-2 infection rate in experiment [2] was 110% (inactive).

In the case of `NS(=O)(=O)c1ccc(NC(=O)Nc2ccc(F)cc2)cc1` (10 µM), the morphology score in experiment [1] was 0.0694. The SARS-CoV-2 infection rate in experiment [2] was 108% (inactive).

`C[C@@H](O)[C@H]1C(=O)N2C(C(=O)[O-])=C(SC3Cn4cnc[n+]4C3)[C@H](C)[C@H]12` (some centres undefined) [biapenem] (10 µM) came in with a morphology score in experiment [1] of -0.0332. The SARS-CoV-2 infection rate in experiment [2] was 99.5% (inactive).

For `O=P(O)(NCCCl)NCCCl` [palifosfamide] (10 µM), in experiment [1], the morphology score was -0.0297. Further, the SARS-CoV-2 infection rate in experiment [2] is 107% (inactive).
